Source: PubChem BioAssay (several laboratories)
iPSC survival up: increases survival of single human iPS cells. 360,000 compounds, 0.044% hits. AID 602274. survival enhancement, % at 20 µM. hiPSC single-cell survival, ATPlite luminescence; 100% = ROCK inhibitor wells, 0% = DMSO; in the data active means survival enhancement above about 18%;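 further: cells exposed to compounds for 16 hours before the ATP read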
INS-1E GSIS act: GLuc luminescence reporter in INS-1E cells, primary screen for activators of glucose-dependent secretion of insulin. INS-1E GLuc reporter insulin secretion, 2-3 h. activation, % at 16.6 µM. 370,000 compounds, 0.61% hits. AID 743287;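 active means lowest replicate activation of at least 40%, so every replicate reaches that level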;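 further: 0% = median of neutral control wells and 100% = median of IBMX positive control wells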
ABCB6 inh MLPCN: blocks the human ABCB6 transporter | fluorescence ratio to DMSO, % at 10 µM | 360,000 compounds, 0.19% hits | K562-ABCB6 porphyrin accumulation, flow cytometry, 1 h; active compounds read low | AID 602162;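 active means fluorescence ratio to DMSO below 75%, the collection mean minus 3 SD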;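 further: signal is porphyrin accumulated inside mitochondria; 100% equals median channel fluorescence of DMSO control wells; lower ratio means ABCB6 inhibition with less porphyrin fluorescence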
ARNT TACC3 PPI: ARNT/TACC3 interaction disruption. AlphaScreen His-ARNT PAS-B/GST-TACC3 binding, luminescence; TACC3 fragment carries E629A point mutation. inhibition, % at 9.99 µM. Q9Y6A5. AID 623870. 390,000 compounds, 0.66% hits;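 active means mean inhibition of replicates at least 50% and at least half of replicates each reaching 50%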;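 further: 0% = complete ARNT plus TACC3 wells and 100% = ARNT alone without TACC3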
CendR NRP1 mod: alters CendR peptide binding to human NRP-1. 360,000 compounds, 0.85% hits. AID 602438. inhibition, % at 25 µM. FAM-RPARPAR peptide binding to NRP-1, fluorescence polarization;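 active means inhibition or corrected inhibition above about 18%, plus a signal ratio from 0.5 to 1.5, limit read from the data, passing the limit was not always enough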
Target sequence (O14786 whole entry, looked up): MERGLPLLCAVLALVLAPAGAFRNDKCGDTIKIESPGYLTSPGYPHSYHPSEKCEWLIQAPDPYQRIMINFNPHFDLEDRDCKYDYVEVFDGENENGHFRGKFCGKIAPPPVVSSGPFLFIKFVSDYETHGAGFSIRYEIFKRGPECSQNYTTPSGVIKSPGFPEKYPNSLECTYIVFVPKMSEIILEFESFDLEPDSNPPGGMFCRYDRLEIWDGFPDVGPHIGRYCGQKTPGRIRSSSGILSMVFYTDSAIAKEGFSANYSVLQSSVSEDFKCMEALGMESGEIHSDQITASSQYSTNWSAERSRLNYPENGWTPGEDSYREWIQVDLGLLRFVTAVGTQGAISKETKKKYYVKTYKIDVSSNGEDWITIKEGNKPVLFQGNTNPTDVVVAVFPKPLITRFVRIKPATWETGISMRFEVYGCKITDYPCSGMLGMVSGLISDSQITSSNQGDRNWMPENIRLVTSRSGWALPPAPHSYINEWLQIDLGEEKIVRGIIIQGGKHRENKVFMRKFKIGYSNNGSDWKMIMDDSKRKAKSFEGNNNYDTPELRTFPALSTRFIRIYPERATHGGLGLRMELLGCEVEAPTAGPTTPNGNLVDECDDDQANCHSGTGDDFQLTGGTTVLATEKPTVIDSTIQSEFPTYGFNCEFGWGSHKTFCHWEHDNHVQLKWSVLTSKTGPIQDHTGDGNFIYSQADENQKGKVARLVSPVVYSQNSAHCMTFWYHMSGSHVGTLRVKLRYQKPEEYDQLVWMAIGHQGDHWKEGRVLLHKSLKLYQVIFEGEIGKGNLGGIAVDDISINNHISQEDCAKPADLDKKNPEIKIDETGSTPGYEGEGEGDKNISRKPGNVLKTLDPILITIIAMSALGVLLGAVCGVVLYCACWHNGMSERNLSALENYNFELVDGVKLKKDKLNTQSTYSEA
Numbers without * were called inactive; / = no result given; ! = a repeat was not active. Sampled rows, rich in hits. Any-hit rate of the full collection: about 1.8%.

SMILES	iPSC survival up	INS-1E GSIS act	ABCB6 inh MLPCN	ARNT TACC3 PPI	CendR NRP1 mod
CC(C)C#Cc1ccc([C@H]2[C@H]3CN(C(=O)c4ccc5c(c4)OCO5)CCCCN3[C@H]2CO)cc1	/	-14	/	4	/
CCCC(=O)Nc1ccc2c(c1)OC[C@H](C)N(CCC(F)(F)F)C[C@H](C)[C@@H](OC)CN(C)C2=O	/	-16	/	/	/
COc1ccc(CC(=O)OCC(=O)c2ccc(OC)c(OC)c2)cc1	0	41*	103	-1	17*
OCC[C@@H]1C[C@@H](O)[C@H](O)[C@]2(OCc3ccccc32)O1	-2	12	93	-2	27*
COC(C[C@H]1O[C@H]1[C@@H](O)[C@@H](C)OCc1ccccc1)OC	-1	-6	103	2	20*
Cc1ccccc1C1=NC(c2ccc(F)cc2F)ON1 (centres undefined)	1	/	97	-3	22*
COC(=O)c1ccc(Cn2nnc3c(=O)[nH]c(C4CCCN(S(=O)(=O)c5cccc(Cl)c5)C4)nc32)cc1 (centres undefined)	0	-24	97	-6	27*
O=C(c1ccc([N+](=O)[O-])o1)N1CCN(c2nc3c(Cl)cccc3s2)CC1	0	-30	97	3	-4
Cc1nc2c(C(=O)NCc3ccc4c(c3)OCO4)cnn2c(C)c1Cc1ccc(F)cc1Cl	-1	/	97	-12	4
CN1C(=O)c2cc(NC(=O)c3cccc(F)c3)ccc2OC[C@H]2O[C@H](CC(=O)NCC3CC3)CC[C@H]21	/	-4	/	/	/
O=C(CN1C(=O)NC(Cc2c[nH]c3ccccc23)C1=O)NCCc1ccccc1 (centres undefined)	2	103*	90	-6	1
O=C(N/N=C/c1c(O)ccc2ccccc12)c1ccc[n+](CCO)c1	0	-14	101	64*	-21
O=C(N/N=C/c1cc(Cl)ccc1O)c1ccc(Br)cc1	-1	41*	106	-1	-16
O=c1nc2c(O)cccn2c2c1c(=O)[nH]c1ccccc12	4	/	101	26	48*
O=C(COc1ccc(S(=O)(=O)NC2CCCCC2)cc1Cl)NCC1CCCO1 (centres undefined)	-4	/	97	1	0
NC(=O)Nc1ccc(Oc2c(F)c(F)c(F)c(F)c2F)cc1	-1	/	115	0	40*
NC(=O)C1CCCN(C(=O)CCCNC(=O)c2ccc(Cl)cc2)C1 (centres undefined)	0	9	95	/	28*
CC(=O)Nc1sc(C)c(C)c1C(=O)OCC(=O)N(CC(C)C)C1CCS(=O)(=O)C1 (centres undefined)	2	13	107	/	28*
COc1cccc(NC(=O)CN(C)C(=O)c2cccc(NS(=O)(=O)c3ccccc3)c2)c1	0	-13	96	1	30*
O=C(C1CC1)N1CCCCN2[C@H](C1)[C@H](c1ccc(-c3ccncc3)cc1)[C@@H]2CO	/	/	/	1	/
O=C(CSc1nnc(CN2CCOCC2)n1-c1ccc(Cl)cc1)Nc1cc(Cl)ccc1O	0	/	92	5	21*
CCOC(=O)N1CCN(c2cc(NCCC(=O)O)c3c4c(onc24)-c2ccccc2C3=O)CC1	-1	/	97	58*	42
Cc1ccc2cc(CN(c3ccccc3C)S(=O)(=O)c3ccccc3)c(=O)[nH]c2c1	0	24	100	-4	25*
COC1=C(N)C(=O)c2nc(-c3nc(C(=O)O)c(C)c(-c4ccc(OC)c(OC)c4O)c3N)ccc2C1=O	/	/	/	65*	/
Cc1[nH][nH]c(=O)c1C(c1ccc(-c2cccc(C(=O)O)c2)o1)c1c(C)[nH][nH]c1=O	-2	10	99	10	-1
SMILES	iPSC survival up	INS-1E GSIS act	ABCB6 inh MLPCN	ARNT TACC3 PPI	CendR NRP1 mod
CN(Cc1ccc(Cl)cc1)C(C(=O)NC1CCCCC1)c1cc2ccccc2o1 (centres undefined)	-2	-4	99	/	-3
CCCC(=O)NC(NC(=S)Nc1ccc(S(N)(=O)=O)cc1)C(Cl)(Cl)Cl (centres undefined)	-2	8	102	28*	-7
COc1ccccc1C(C)NS(=O)(=O)c1ccc(Cl)nc1 (centres undefined)	0	44*	97	-7	2
CS(=O)(=O)Nc1ccc2c(c1)[C@@H]1C[C@@H](CC(=O)NCc3ccc(Cl)cc3)O[C@@H](CO)[C@@H]1O2	/	-3	/	-1	/
Cc1ccccc1NC(=O)Cn1c(C)nc2ccc(NC(=O)C3CC3)cc2c1=O	-3	14	96	-5	-2
Cc1cc(=O)[nH]c(SCc2cn3ccccc3n2)n1	0	73*	96	15	4
Cc1ccc(NC(=O)COc2ccc3c(c2)OCO3)c(C)c1	0	16	92	-3	16*
OCCN(CCO)c1cc2c3ccccc3ccc2c2ccccc12	-3	0	103	/	25*
O=c1c2[nH]c3ccccc3c2ncn1CCCn1ccnc1	-2	/	101	-3	3
C[C@@H]1CN([C@H](C)CO)C(=O)CCCn2nncc2CO[C@H]1CN(C)C(=O)Nc1ccnc(N2CCOCC2)c1	-1	45*!	99	-5	-1
O=C(Nc1ccc(C(=O)N2CCCC2)cc1)c1cccc(C(F)(F)F)c1	0	48*	106	-1	5
C[C@@H]1CN([C@@H](C)CO)C(=O)c2cc(NC(=O)Cn3cnnn3)ccc2O[C@@H]1CN(C)Cc1ccc(Oc2ccccc2)cc1	/	-7	/	6	/
CCCCOc1ccc(NC(=O)CSc2cccc3cccnc23)cc1	-1	9	106	13	1
CC(=O)Nc1cccc(NC(C)=O)n1	-3	/	95	-1	2
C[C@@H]1CCCCO[C@H](CN(C)C(=O)Nc2cccc3ccccc23)[C@@H](C)CN([C@H](C)CO)C(=O)c2cc(NC(=O)c3ccncc3)ccc2O1	/	9	/	-6	/
C[C@@H]1CN([C@@H](C)CO)C(=O)c2cc(-c3ccccc3F)cnc2O[C@H]1CN(C)Cc1ccccc1	/	-12	/	-2	/
